From PubChem BioAssay (NCATS) come the findings set out here.

The nature of assay [1]: Cell Viability - Hek293 (AID 427;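 active means compounds whose dose-response curve shows a full or clear partial loss of cell viability, called from curve shape rather than a numeric limit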;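 further: potency means the concentration at half of the fitted maximal effect; cells exposed to compound for 40 hours at 37 °C before reading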). The settings on record: qHTS. The method, boiled down: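 qHTS, human embryonic kidney (adenovirus-transformed) cells; 40 hr cpd, 37 °C; CellTiter-Glo ATP luminescence. Norm: DMSO = 0, 100 uM tamoxifen = 100% inhibition. Hill-fit AC50.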
(qHTS replaces the single test concentration by a dilution series.)

In assay [2] the target is Mitogen-activated protein kinase 10 (Mus musculus) (UniProt Q61831). The experiment in a line: JNK3 AlphaScreen Assay (AID 530; active means well fitted curve in either direction with a large enough effect, not every such curve was filed as active;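 further: kinase came from lysate of stimulated human HepG2 cells; signal reports phosphorylation of biotinylated GST-cJun 1-79 at Ser73 with 10 µM ATP; on the % scale 0 is the no-effect control and ±100 the full control effect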). Particulars: JNK3 lysate, c-Jun phosphorylation; series mostly up to 57.1 µM. The method, boiled down:
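JNK3 came from HepG2 lysates pre-activated with IL-1beta and TNF-alpha and phosphorylated biotinylated GST-cJun (1-79) at 10 uM ATP, pH 7.6, room temperature. Compounds were titrated. AlphaScreen signal used anti-phospho-cJun (Ser73) antibody.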
(Alpha assays give light when donor and acceptor beads are brought close together.)

Assay [3] is described as follows: Cell Viability - N2a (AID 540).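 Further: cells exposed to compound for 40 h at 37 °C; plate controls were DMSO alone for no effect and tamoxifen control for full effect; nearly all actives have a fitted effect of over 45% in size.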 The settings on record: N2a mouse neuroblastoma cell viability; at 92.2 µM (top of the series). The method, boiled down:
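First, 1500 N2a cells per well incubate 5 hr at 37 °C; next, compounds are added and incubated 40 hr at 37 °C; finally CellTiter-Glo is added and luminescence read after 20 min, with AC50 derived by Hill modeling.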

Assay [4] is described as follows: MultiTox-Fluor Cytotoxicity Assay - LYMP1-001 - Dead Cells (AID 946). The settings on record: LYMP1-001 lymphoblastoid cells, dead-cell protease fluorescence; series mostly up to 92.2 µM. The method, boiled down:
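Seed 2500 LYMP1-001 cells/well, incubate 5 hr at 37 C; add compound, 16 hr at 37 C; add MultiTox-Fluor reagent, 60 min RT; read dead-cell fluorescence Ex/Em=485/520. Normalize to DMSO and 15 uM tetraoctylammonium bromide.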

Assay [5] in a line: Cell Viability - LYMP1-002 - Assay at 16 hr (AID 948).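 Further: 0% = DMSO alone and full effect = 92 µM tetraoctylammonium bromide.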 The settings on record: LYMP1-002 lymphoblastoid cell viability; series mostly up to 92.2 µM. The method, boiled down:
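Acute cytotoxicity is scored as a concentration-dependent fall in intracellular ATP in a human lymphoblastoid line (LYMP1-002) after 16 hr compound exposure at 37 C, measured by luciferase luminescence.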

The nature of assay [6]: MultiTox-Fluor Cytotoxicity Assay - LYMP1-003 - Dead Cells (AID 961). Further: nearly all actives have a fitted effect of over 70% in size. The settings on record: LYMP1-003 lymphoblastoid cells, dead-cell protease fluorescence; series mostly up to 92.2 µM. The method, boiled down: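 LYMP1-003 lymphoblastoid, 2500 cells/well, 5 hr settle then 16 hr cpd at 37 C; MultiTox-Fluor reagent 60 min RT; Ex/Em 485/520 dead-cell signal; norm. DMSO = 0%, 15 uM tetraoctylammonium bromide = 100%; Hill AC50.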

Assay [7] in a line: MultiTox-Fluor Cytotoxicity Assay - LYMP1-003 - Live Cells (AID 962).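 Further: 0% = DMSO only and full loss = 92 µM tetraoctylammonium bromide; cytotoxic hits lower the live-cell protease signal.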 The settings on record: LYMP1-003 lymphoblastoid cells, MultiTox-Fluor live-cell protease fluorescence; series mostly up to 92.2 µM. An outline of the steps:
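Cells plated at 2500 per well and incubated 5 hr; compounds added and incubated 16 hr at 37 C; MultiTox-Fluor reagent added for 60 min at room temperature; fluorescence of liberated AFC measured at 405/510 nm.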

Assay [8] in a line: Cell Viability - LYMP1-003 - Assay at 24 hr (AID 963).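 Further: plate controls were DMSO only for no effect and tetraoctylammonium bromide positive control for full effect.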 The settings on record: LYMP1-003 lymphoblastoid cell viability; series mostly up to 92.2 µM. An outline of the steps:
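Acute toxicity in LYMP1-003 lymphoblastoid cells: 24 hr compound treatment at 37 C, ATP measured with CellTiter-Glo after 30 min at room temperature. AC50 derived by fitting the Hill equation to qHTS titrations.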

Assay [9] can be described thus: Cell Viability - LYMP2-005 (AID 967).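 Further: plate controls were DMSO only for no effect and 92 µM tetraoctylammonium bromide control for full effect.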 Particulars: LYMP2-005 lymphoblastoid cell viability; series mostly up to 92.2 µM. The method, boiled down: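 qHTS viability screen in LYMP2-005 cells: 24 h at 37 C with compound, ATP luminescence via CellTiter-Glo, AC50 from Hill curves.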
Assay [10] in a line: Cell Viability - LYMP2-015 (AID 971).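 Further: 0% = DMSO only and full effect = 92 µM tetraoctylammonium bromide; nearly all actives have a fitted effect of over 55% in size.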 Particulars: LYMP2-015 lymphoblastoid cell viability; series mostly up to 92.2 µM. The method, boiled down: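 Acute toxicity was scored as a concentration-dependent drop in intracellular ATP in lymphoblastoid cells after 24 hr compound exposure in complete medium. Detection used CellTiter-Glo luciferase luminescence.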
Assay [11] in a line: Cell Viability - LYMP2-025 (AID 976).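 Further: plate controls were DMSO only for no effect and tetraoctylammonium bromide control for full effect.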 The settings on record: LYMP2-025 lymphoblastoid cell viability; series mostly up to 92.2 µM. An outline of the steps: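 In qHTS format, LYMP2-025 lymphoblastoid cells in complete culture medium received compound for 24 hr; ATP-based CellTiter-Glo signal gave viability, with AC50 derived by Hill equation.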
Assay [12] in a line: Cell Viability - LYMP2-006 (AID 978).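 Further: cells exposed to compound for 24 hours; on the % scale 0 is the no-effect control and ±100 the full control effect; nearly all actives have a fitted effect of over 60% in size.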 The settings on record: LYMP2-006 lymphoblastoid cell viability, qHTS; series mostly up to 92.2 µM. The method, boiled down:
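Concentration-dependent loss of intracellular ATP in a human lymphoblastoid line after 24 hr treatment at 37 C was measured by CellTiter-Glo luminescence, with AC50 values obtained from standard Hill-equation modelling.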

Assay [13] is described as follows: Cell Viability - LYMP2-008 (AID 980). Further: on the % scale 0 is the no-effect control and ±100 the full control effect; nearly all actives have a fitted effect of over 60% in size. Particulars: LYMP2-008 lymphoblastoid cell viability, qHTS; series mostly up to 92.2 µM. The method, boiled down:
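Acute cytotoxicity is scored as concentration-dependent loss of cellular ATP in a human lymphoblastoid line after 24 hr treatment at 37 C. ATP is quantified by luciferase luminescence.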

Assay [14] in a line: Cell Viability - LYMP2-026 (AID 989). Further: on the % scale 0 is the no-effect control and ±100 the full control effect; nearly all actives have a fitted effect of over 50% in size. Particulars: LYMP2-026 lymphoblastoid cell viability, qHTS; series mostly up to 92.2 µM. The method, boiled down: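 Concentration-dependent loss of intracellular ATP in human lymphoblastoid cells after 24 hr at 37 C, quantified by luciferase luminescence. AC50 derived from standard Hill equation.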
A short description of assay [15]: Cell Viability - LYMP1-002 - Assay at 40 hr (AID 994).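 Further: 0% = DMSO only and full inhibition = 92 µM tetraoctylammonium bromide; nearly all actives have a fitted effect of over 60% in size.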 Particulars: LYMP1-002 lymphoblastoid cell viability; series mostly up to 92.2 µM. An outline of the steps:
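Viability in the human lymphoblastoid line was measured as intracellular ATP via CellTiter-Glo after 40 hr compound exposure. Tetraoctylammonium bromide served as positive control.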

A short description of assay [16]: qHTS assay for small molecule agonists of retinoid X receptor alpha signaling (AID 588544). Particulars: HEK293T RXRa-UAS-bla, beta-lactamase reporter, 18 h; 530 nm emission.
A short description of assay [17]: qHTS assay for small molecule agonists of the antioxidant response element (ARE) signaling pathway measured by Nrf2-dependant transcriptional activity (AID 720636; active means well fitted curve in the direction sought with a large enough effect in the repeat runs; an effect the other way counts as inactive or inconclusive; further: % of control where 0% means no effect). The settings on record: ARE-luc HepG2, Nrf2 luciferase reporter, 16 h; series mostly up to 92.4 µM. An outline of the steps: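 ARE-luc HepG2 cells carrying an Nrf2-responsive luciferase reporter were plated in medium with 1% dialyzed FBS, left 6 hr at 37 C to attach, then exposed to compound for 16 hr. Luciferase luminescence was read after ONE-Glo addition.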

Assay [18] can be described thus: qHTS assay for small molecule agonists of the antioxidant response element (ARE) signaling pathway measured by Nrf2-dependant transcriptional activity - cell viability counter screen (AID 720653; active means well fitted curve in the direction sought with a large enough effect in the repeat runs; an effect the other way counts as inactive or inconclusive; further: on the % scale 0 is the no-effect control and ±100 the full control effect). Particulars: ARE-bla HepG2 viability, CellTiter-Glo ATP luminescence, 16 h; stronger effect = lower value. An outline of the steps: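 ARE-bla HepG2 cells (2,000/well) rested 5 hrs at 37C/5% CO2, then exposed to compounds in DMSO for 16 hrs. Viability was read in the same wells as intracellular ATP by luminescence, 30 min at room temperature after reagent addition.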

Assay [19] can be described thus: qHTS assay for cell viability of HEK293 cells (AID 743288). Further: on the % scale 0 is the no-effect control and ±100 the full control effect; nearly all actives have a fitted effect of over 50% in size. The settings on record: ATP luminescence (CellTiter-Glo), 18 h; max response: stronger effect = lower value. The method, boiled down: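 The Tox21 protocol used parental HEK293 cells treated for 18 h at 37 C with compounds delivered by pintool; ATP-coupled luminescence after 30 min at room temperature gave viability.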

Assay [20] in a line: qHTS assay for cell viability of the p53RE-bla HCT-116 cell line (AID 743292). Further: on the % scale 0 is the no-effect control and ±100 the full control effect; nearly all actives have a fitted effect of over 55% in size. The settings on record: p53RE-bla HCT-116 viability, ATP luminescence, 16 h; series mostly up to 95 µM. An outline of the steps: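 CellSensor p53RE-bla HCT-116 cells, 4,000/well, preincubated 5 h at 37 C, then exposed to compounds in DMSO for 16 h at 37 C. Viability read as CellTiter-Glo luminescence (intracellular ATP) after 30 min at room temperature.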

Where “and” joins values, the source holds several entries; their conditions need not be identical. Identical values can stand only once. Results filed as inconclusive are left out. Calls of active or inactive are those of the source. Unless noted, the call rests on the fitted dose curve; in most records, active means well fitted curve in the direction sought with a large enough effect; inconclusive means small, poorly fitted or top-dose-only effect, or another doubt; inactive means no such curve, though single readings can be large; an effect the other way counts as inactive or inconclusive. A value given as a limit tells only on which side of the number the result lay.

Regarding `OCC(Br)CBr` (configuration not stated), in assay [1], the Potency was > 92 µM (inactive). Also, the outcome in assay [2] and in [17] was inactive. For the same molecule, the activity change, negative = cytotoxicity in assay [3] is -8.1% (inactive). Moreover, the Potency result in assay [4], in assay [5], in assay [6], in assay [7], in [8] and in [9] was “inactive” each time. Besides, the Potency entry in [10], in assay [11], in [12], in assay [13], in assay [14] and in assay [15] was “inactive” in each case. Also, the Potency result in [20] was “inactive”. Besides, the max response is -16% in assay [16], -0.194% (inactive) in assay [18] and 6.86% (inactive) in assay [19].
Regarding `Brc1ccc(Oc2cc(Br)c(Br)cc2Br)c(Br)c1`, the activity change, negative = cytotoxicity in [3] is -86.7% (active) and -80.4% (active). Moreover, the Potency entry in assay [4], in [5], in assay [6], in [7], in assay [8] and in assay [9] was “inactive” throughout. Further, the Potency entry in [10], in assay [11], in assay [12], in assay [13], in assay [14] and in assay [15] was “inactive” in each case. Besides, in [20], the Potency entry is “inactive”. For the same molecule, the call in assay [17] was inactive. Further, the max response is -1.22% (inactive) and 3.3% (inactive) and -21% (inactive) in assay [18]; -22.3% (inactive) and -23.6% (inactive) in assay [19].
`CCOP(=S)(OCC)Oc1ccc([N+](=O)[O-])cc1`: the Potency in assay [1] was > 92 µM (inactive). Further, the outcome in assay [2] and in assay [17] was inactive. Further, the Potency entry in [4], in assay [5], in assay [6], in [7], in assay [8] and in assay [9] was “inactive” in each case. Besides, the Potency entry in assay [10], in assay [11], in assay [12], in assay [13], in [14] and in [15] was “inactive” each time. Besides, the Potency result in [20] was “inactive”. The max response in [16] is -6.89% and 6.11%; in assay [18], -2.59% (inactive) and 6.4% (inactive) and 13.8% (inactive); in assay [19] it was 0.0323% (inactive) and -20.7% (inactive) and -1.59% (inactive).
`Clc1ccc2ccccc2c1`: in [1], the Potency was > 92 µM (inactive). In addition, the result in assay [2] and in assay [17] was inactive. Moreover, the activity change, negative = cytotoxicity in assay [3] was 3.7% (inactive). The Potency result in assay [4], in assay [5], in [6], in assay [7], in [8] and in [9] was “inactive” in each case. The Potency entry in [10], in [11], in assay [12], in assay [13], in [14] and in assay [15] was “inactive” throughout. Also, in assay [20], the Potency result was “inactive”. Besides, the max response in [16] was -15.7%; in assay [18], 4.36% (inactive); in assay [19], 3.91% (inactive).
Regarding `Cc1ccc([N+](=O)[O-])cc1C`, in assay [1], the Potency was > 92 µM (inactive). The result in [2] and in assay [17] was inactive. In addition, the activity change, negative = cytotoxicity in assay [3] is -25% (inactive). Besides, the Potency result in assay [4], in assay [5], in [6], in [7], in assay [8] and in [9] was “inactive” throughout. Moreover, the Potency result in assay [10], in [11], in assay [12], in assay [13], in assay [14] and in assay [15] was “inactive” throughout. The Potency entry in [20] was “inactive”. Moreover, the max response in [16] was -11.5%; in assay [18], 4.05% (inactive) and -7% (inactive); in [19] it was -0.535% (inactive) and -15% (inactive).
Consider `CC[C@]1(c2cccc(O)c2)CCCCN(C)C1`, for which the molecule was classed as inactive in [2].
As for `CCCSC(=O)Cl`, in [1], the Potency was > 92 µM (inactive). Further, the call in assay [2] and in [17] was inactive. Besides, the activity change, negative = cytotoxicity in assay [3] is -16.5% (inactive). The Potency result in assay [4], in assay [5], in assay [6], in assay [7], in [8] and in [9] was “inactive” in each case. Moreover, the Potency result in [10], in assay [11], in assay [12], in [13], in [14] and in [15] was “inactive” throughout. In addition, the Potency result in assay [20] is “inactive”. Moreover, the max response in assay [16] is -2.47%; in assay [18], -4.21% (inactive); in assay [19], -1.07% (inactive).
`O=[N+]([O-])c1ccc(Cl)c(Cl)c1`: the Potency in assay [1] is > 92 µM (inactive). Moreover, the call in [2] and in assay [17] was inactive. Moreover, the activity change, negative = cytotoxicity in [3] is -3.37% (inactive). Also, the Potency entry in assay [4], in assay [5], in [6], in [7], in assay [8] and in assay [9] was “inactive” throughout. The Potency result in assay [10], in assay [11], in [12], in [13], in assay [14] and in assay [15] was “inactive” each time. Further, the Potency result in assay [20] is “inactive”. Besides, the values for the max response in assay [16], in assay [18] and in [19] were 1.86%, -14.5% (inactive) and 7.83% (inactive), respectively.
